These results are taken from PubChem BioAssay AID1259415 (National Center for Advancing Translational Sciences (NCATS), 2018).

Molecules are shown by their SMILES. Among all 410,000 compounds or so, about 18,000 (4.4%) were called active. Another 7% or so got no clear call; they are omitted. The entries come from a sample that favours actives as a whole. A number with no mark means an inactive call. Rule as the data show it: active = activity change below about -60%; inconclusive = no clear call, values can overlap the other calls; inactive = above about -39%.
% is scaled to controls: 0 for no effect and ±100 for the full control effect.

This test is described as follows: qHTS Assay for inhibitors of the human cytomegalovirus (HCMV). The following applies: HFF cells, HCMV-luciferase reporter, 72 h; at 57.5 µM; active compounds read low. In a few lines: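 Luciferase read-out from HCMV-luciferase-infected HFFs (MOI 1 PFU/cell) 72 h post infection at 37C; compounds added after 16 h cell attachment; activity normalized between buffer-only basal and Salinomycin (10uM) inhibitor controls.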
For orientation: Quantitative high-throughput screening tests each substance at several concentrations.
With `O=C(O)c1cccc(N=NN2CCCCCC2)c1`, the activity change, negative = inhibition is 134%. For the molecule `COc1ccc(C(F)(F)F)cc1N/C=C\c1nnnn1-c1ccc(C)cc1`, the activity change, negative = inhibition was 34.7%. Take `COc1cc(OC)c(NC(=O)c2cnc(N3CCCC3)nc2C)cc1Cl`: the activity change, negative = inhibition is -14.2%. As for `COc1ccccc1Nc1c2c(nc3ccc(NC(=O)/C=C/c4cc(OC)c(OC)c(OC)c4)cc13)CCCC2`, the activity change, negative = inhibition was -98.3% (active). As to `COC(=O)c1c(NC(=O)c2cc(=O)c3c(C)cc(C)cc3o2)sc2c1CCCC2`, the activity change, negative = inhibition is 17.7%. Take `CC1=C(c2ccc(Cl)cc2)S(=O)(=O)N=C1N1CCN(c2cc(C)ccc2C)CC1`: the activity change, negative = inhibition was 8.61%. As to `Cc1cccc(NC(=O)c2nnn(CC(=O)Nc3ccc(C(C)C)cc3)c2N)c1C`, the activity change, negative = inhibition was 3.95%. On to `Cc1ccc(Sc2ccncc2S(N)(=O)=O)cc1`, for which the activity change, negative = inhibition is 55.9%. `OC(COc1ccc(CN2CCSCC2)cc1)CN1CCCCC1` (stereo not drawn): the activity change, negative = inhibition was 0%.

`CCC(=O)N1CCc2cc(S(=O)(=O)NCCC(=O)Nc3cccc(C)c3C)ccc21`: the activity change, negative = inhibition is 4.12%.

In the case of `Cc1cccc(C(CC(=O)NCC2(c3ccccc3)CCCC2)c2ccccc2)c1O` (stereo not drawn), the activity change, negative = inhibition was -38.6%. For `COc1cc(C2c3c(oc4ccccc4c3=O)C(=O)N2c2nc(C)c(C)s2)ccc1O` (stereo not drawn), the activity change, negative = inhibition was -20.1%. Turning to `O=C1CCC[C@H]2[C@@H](Cc3ccccc3)[C@@H](NS(=O)(=O)c3ccc([N+](=O)[O-])cc3[N+](=O)[O-])CC[C@]23CCCN13`, the activity change, negative = inhibition is -34.8%. Consider `CCCN1CN=C(NS(=O)(=O)c2ccc(NC(C)=O)cc2)NC1`, for which the activity change, negative = inhibition is -18.1%. For `CC1(C)OC(=O)C2=C(CC(CCc3ccccc3)OC2c2ccc(Cl)cc2)O1` (stereo not drawn), the activity change, negative = inhibition was 7.29%. The figure for `O=C(COC(=O)c1ncc(Cl)c(Cl)c1Cl)NCc1ccccc1` is 11.2%; for `O=C(NNC(=O)c1ccccc1O)c1ccccc1O` it is -97% (active); for `O=C1CCCC2=C1C(c1cccs1)CC(=O)N2c1ccc(F)cc1` (stereo not drawn) it is 18.4%. As for `CC1CCN(C(=O)c2ccc3c(c2)NC(=O)CN3)CC1`, the activity change, negative = inhibition is -12.7%.

`CCC(C)(C)n1nnnc1C(c1ccc(OC)c(OC)c1)N1CCN(C(=O)c2ccco2)CC1` (stereo not drawn): the activity change, negative = inhibition was -20.3%. As for `O=C(NCCCN1CCN(c2cccc(Cl)c2)CC1)c1nnc(Cc2ccc(F)cc2Cl)o1`, the activity change, negative = inhibition was -14.1%. For `CN(c1ccc(C(=O)N2CCc3ccccc3C2)cc1)S(C)(=O)=O`, the activity change, negative = inhibition was 5.34%. As to `COc1ccc(OC)c2sc(N3CCN(C(=O)C4COc5ccccc5O4)CC3)nc12` (stereo not drawn), the activity change, negative = inhibition was -1.41%. For the molecule `c1ccc(-c2nc(NCc3ccco3)c3ccccc3n2)cc1`, the activity change, negative = inhibition is -68% (active). With `COc1ccc(CCC(=O)Nc2ccc(Cl)c(S(=O)(=O)N3CCOCC3)c2)cc1OC`, the activity change, negative = inhibition was -69% (active).

With `CC(C)NS(=O)(=O)c1ccc(OCC(=O)NC2CCCCCC2)cc1`, the activity change, negative = inhibition was -39.9%.

Turning to `COc1ccccc1C1CCN(C(=S)Nc2ccc(Br)cc2)CC1`, the activity change, negative = inhibition is 2.47%. Regarding `COc1ccc2c(c1)C(NS(=O)(=O)OCC(Cl)(Cl)Cl)CCC2` (stereo not drawn), the activity change, negative = inhibition was -21%. `Cc1[nH]c2ccccc2c1C(=O)C(C)Sc1nnc(C2CC2)o1` (stereo not drawn): the activity change, negative = inhibition is 0%.

In the case of `C=Cc1ccc(C(=O)N2CCCC(CCC(=O)N3CCN(c4ccccn4)CC3)C2)cc1` (stereo not drawn), the activity change, negative = inhibition was -64.7% (active). With `O=C(c1cccc(Cl)c1)N1CCN(CCc2ccncc2)CC1`, the activity change, negative = inhibition was 14.9%. `COc1cccc(Nc2nc3ccccc3c3nncn23)c1`: the activity change, negative = inhibition is 15%.

For the molecule `Cc1cccc(CN2CCN(C3CN(Cc4cn(Cc5cc(C)cc(C)c5)nn4)S(=O)(=O)C3)CC2)c1` (stereo not drawn), the activity change, negative = inhibition is -101% (active). On to `O=C1NC(Cc2ccccc2)c2nc3ccc(Br)cc3c(=O)n2-c2cc3ccccc3cc21` (stereo not drawn), for which the activity change, negative = inhibition was 17%.

In the case of `COCCNc1ncnc2c1c(-c1ccccc1)cn2-c1ccc(C)c(Cl)c1`, the activity change, negative = inhibition is -33.4%. The figure for `CCCCNC(=O)c1ccc2c(c1)NC(=O)C(C(C)C)N2` (stereo not drawn) is 7.34%; for `COC(=O)c1ccc(Nc2ncnc3sccc23)cc1` it is -62.4% (active); for `O=C(Nc1ccccc1C(=O)N1CCOCC1)c1ccc(Cl)cc1` it is 8.32%. For `COc1ccccc1N1CCN(C2C(=O)c3ccccc3N2C(C)=O)CC1` (stereo not drawn), the activity change, negative = inhibition was 0%. For `CCOc1ccc(CNC(=O)c2cc(-c3ccc(Cl)s3)nc3ccccc23)cc1`, the activity change, negative = inhibition is 1.58%. Next, `CCN(C(=O)CSc1cccc[n+]1[O-])c1ccccc1`: -32.1%; `COc1ccc(NC(=O)CCCc2nnc3n(CCC(C)C)c(=O)c4sccc4n23)c(OC)c1`: 12.6%; `Cc1ccc(OCCSc2nc3ccc(NC(=O)COc4ccc(C)cc4)cc3s2)cc1`: 7.69%. Turning to `O=C(CS(=O)(=O)c1cccc2nsnc12)N1CCN(c2cccc(Cl)c2)CC1`, the activity change, negative = inhibition was -13.3%.

Turning to `O=C(Oc1cccc(C(=S)N2CCOCC2)c1)c1cccc(Cl)c1`, the activity change, negative = inhibition is -4.94%.

As to `COc1cc(OC)c(N(C)C(=O)c2cc3c(=O)oc4ccccc4c3s2)cc1Cl`, the activity change, negative = inhibition is -8.12%. Regarding `CC1CC(C)CN(C(=O)CSc2ccsc2[N+](=O)[O-])C1` (stereo not drawn), the activity change, negative = inhibition was -70.8% (active). The figure for `CN(C)S(=O)(=O)c1ccc(N2CCCC2=O)c([N+](=O)[O-])c1` is -23.4%.

Take `Cc1nc(-c2ccccc2C(C)C)nc(NCc2ccc(-c3cccnc3)cc2)c1C`: the activity change, negative = inhibition was 28%. Next, `Cc1cccc(CS(=O)(=O)c2ncc(Cl)c(C(=O)Nc3ccc(F)cc3)n2)c1`: -110% (active); `CC(=O)N1CCCc2cc(S(=O)(=O)N3CCC(C(=O)NC4CCCCC4)CC3)ccc21`: 6.82%. Consider `Cc1cccc(-n2ncc(C(=O)N3CCN(c4ccc(Cl)cc4)CC3)c2C2CCN(C(=O)OC(C)(C)C)CC2)c1`, for which the activity change, negative = inhibition is 0%. As to `CN1CCN(C(CNC(=O)c2ccccc2F)c2ccc3c(c2)OCO3)CC1` (stereo not drawn), the activity change, negative = inhibition is 12.6%. The figure for `COc1ccc(N2C(=O)CCC(C(=O)N(C)C3CCCCC3)C2c2ccc(OC)c(OC)c2)cc1` (stereo not drawn) is -12.4%; for `CN(C)S(=O)(=O)c1ccc(C(=O)N(Cc2cccnc2)c2nc3c(F)cc(F)cc3s2)cc1` it is 0%. As for `Cc1ccsc1C(=O)OCC(=O)c1cc(C)n(CC2CCCO2)c1C` (stereo not drawn), the activity change, negative = inhibition was -75.9% (active).

`Cc1cc(C(=O)COC(=O)c2cccs2)c(C)n1-c1c(C)n(C)n(-c2ccccc2)c1=O`: the activity change, negative = inhibition is -1.04%.

Regarding `COCCn1c(C)cc(C(=O)COC(=O)CNC(=O)c2ccco2)c1C`, the activity change, negative = inhibition was 0%.
